Laboratory results as given in PubChem BioAssay AID720519 (National Center for Advancing Translational Sciences (NCATS), 2013).
Inconclusive results are not listed. Active and inactive are the calls of the source. Calls follow the shape of the dose curve; as a rule, active = well fitted activation curve with a large enough effect; inconclusive = small, poorly fitted or top-dose-only effect; inactive = flat fitted curve, though single readings scatter. Square brackets hold non-standard residues; d marks the D form. Peptide text beside a SMILES is read from it. ξ: configuration not given here. ξLac(3-iPr) = CC(C)CC(O)C(=O)O; NMeV = CN[CH](C(=O)O)C(C)C; NMeA = CN[CH](C)C(=O)O; βAla = NCCC(=O)O

Test: qHTS for Inhibitors of Cell Surface uPA Generation: Confirmatory Assay for Cherry-picked Compounds; as to inhibition: 0% is about no effect
Details: cell surface uPA activity generation, qHTS confirmation; series mostly up to 115 µM; inhibition: at the top concentration
From the text: The overall objective of this project is to perform a quantitative high throughput screen (qHTS) to identify novel compounds that inhibit the generation of cell surface urokinase activity. The urokinase plasminogen activator (uPA) is one of the two primary endogenous systems that mediate plasminogen activation into plasmin. Members of this system, including uPA and its receptor (uPAR), are overexpressed in several malignant tumors. This system plays a major role in adhesion, migration, invasion and metastasis of cancer cells. Small molecule inhibitors of the uPA system will serve as probes to understand the molecular mechanisms of the uPA cascade and better understanding the micro-environmental circumstances that facilitate the activation of plasminogen by uPA, and finally may provide novel candidate agents for anticancer drug therapy.
[…] […] Upon inhibition of the uPA activation cascade, the subsequent cell surface uPA activity-dependent translocation of LF into the cytoplasm is inhibited. ATP-Lite is used to measure intracellular ATP concentrations (measure cell viability) which remain increased if LF entry into the cytoplasm is inhibited. This validation assay was performed using a small set of cherry picked compounds. Activation of cell viability (increase in luminescence signal) due to inhibition of the cell surface uPA generation is the desired outcome of this assay.
NIH Chemical Genomics Center [NCGC]
NIH Molecular Libraries Probe Centers Network [MLPCN]
Assay Submitter (PI): Thomas Bugge, National Institute of Dental and Craniofacial Research, NIH
Cultured RAW 264.7 were dispensed into 1536-well clear bottom, white walled tissue culture plates at a density of 4000 cells/well and were incubated overnight (12-16 h) at 37 C in a 5% CO2 incubator. Serially diluted compounds (1:5 dilution) in 23 nl DMSO were added to cells (0.0024 uM to 3.83 uM final concentration). […] Compound and reagent-treated plates were incubated for 24 h at 37 C in a 5% CO2 incubator. Three microliter of PerkinElmer ATPlite was then added to each well and luminescence was detected using the PerkinElmer ViewLux plate reader for a 5 sec exposure.
Potency is read from the fitted curve at half-maximal effect.

SMILES	inhibition	Potency
Cc1ncc(CN2CCCC(C(=O)c3cccc(OC(C)C)c3)C2)s1 (stereo unspecified)	-2.04% (inactive)	
O=c1[nH]c(=O)n(-c2ccc(Cl)cc2)c(O)c1C=Nc1ccc(S(=O)(=O)Nc2nccs2)cc1	-1.14% (inactive)	
CCOc1ccc(CN2CCN(C(=O)Cc3ccccc3)CC2)cc1	-2.65% (inactive)	
C[N+](C)(C)CCOC(=O)CBr	-2.83% (inactive)	
COc1ccc(-c2nn(CCC#N)cc2C(=O)Nc2cccc([N+](=O)[O-])c2)cc1OC	-1.4% (inactive)	
O=P1(NCCCl)OCCCN1CCCl (stereo unspecified)	-0.345% (inactive)	
CCC(C)C1NC(=O)C2CCCN2C(=O)C(CC(C)C)OC(=O)CCNC(=O)C(C)N(C)C(=O)C(C(C)C)N(C)C1=O (stereo unspecified) (cyclo([ξLac(3-iPr)]PI[NMeV][NMeA][βAla]); configuration not given here)		3.69 µM (active)
COc1ccc(-c2nn(CCC#N)cc2C(=O)Nc2ccccc2)cc1OC	-1.47% (inactive)	
Cc1ccccc1O	-0.088% (inactive)	
COC(=O)C1=C(c2cccc(OC)c2OC)C[C@@H]2CC[C@H]1N2C(=O)NC1CC1	-0.831% (inactive)	
c1cncc(C2CCCCN2)c1 (stereo unspecified)	0.0289% (inactive)	
FC(F)(F)Oc1ccc(NC2=NCCCS2)cc1	-1.26% (inactive)	
COc1ccccc1NC(=O)N1C[C@@H]2C[C@@H](C1)c1cccc(=O)n1C2	0.817% (inactive)	
COc1ccccc1N1CCN(Cc2ccc(SC)cc2)CC1	-3.27% (inactive)	
O=c1[nH]c(=O)n(CCc2ccccc2)c(O)c1C=NC1CC1	-1.12% (inactive)	
CCCCCn1c(=O)c(C(=O)Nc2ccccn2)c(O)c2ccccc21	-3.37% (inactive)	
O=C(c1ccc(F)c([N+](=O)[O-])c1)N1CC2CC(C1)c1cccc(=O)n1C2 (stereo unspecified)	-0.87% (inactive)	
Cc1ccc(-n2c(O)c(C=NCCN3CCNCC3)c(=O)[nH]c2=S)cc1	9.38% (inactive)	
COCC(=O)N1Cc2ccccc2-n2nncc2C1	1.13% (inactive)	
CCOC(=O)c1ccc(N=Cc2c(O)n(-c3ccc(OC)cc3)c(=S)[nH]c2=O)cc1	0.888% (inactive)	
Cc1cc(C(=O)NP(=O)(N2CCOCC2)N2CCOCC2)c(C)n1C1CC1	1.26% (inactive)	
